Of roughly 8,800 targets only a part is listed; those with a hit were picked by preference. About 0.5% of all pairs of compound and target were hits.
How the values were obtained:
Experiment in all cases: log2 fold change, soluble protein after heating vs DMSO (PISA); higher = thermal stabilisation; K562 lysate, 10 uM; active = over 0.2 and 3.5 SD of the protein, either way, in both replicates (recomputed)
[1] = compound: C#Cc1cccc(Nc2ncnc3cc(OCCOC)c(OCCOC)cc23)c1 [erlotinib]
Procedure, shortened: (§1)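 Following dounce homogenisation of K562 pellets in PBS pH 7.4 with 1 mM MgCl2, crude extract at 1 mg/mL protein was incubated for 30 min with 10 μM compound. Aliquots were then heated for 3 min over 48°C-58°C and pooled, NP-40 was added to 0.5% at 4°C, and soluble protein was recovered as the supernatant at 21,000xg for 90 min. Channel-sum-equalised TMTpro 16plex LC-MS/MS quantified this protein. Each value, from duplicates, is a log-two fold change in thermal stability relative to solvent controls.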

[2] = compound: C/C(=N\NC(=O)C1=CC(=CC=C1)S(=O)(=O)N2CCOCC2)/C3=C(C=CC(=C3)Cl)O
Procedure, shortened: as §1

[3] = compound: C1=CC(=CC=C1C2=NC3=C(N2)C=C(C=C3)C(=O)N)OC4=CC=C(C=C4)Cl
Procedure, shortened: as §1

[4] = compound: C1=CC2=C(C=CC(=C2)/C=C\3/C(=O)NC(=NCC4=CC=CS4)S3)N=C1
Procedure, shortened: as §1

[5] = compound: C1=CC2=NC=CN=C2C=C1/C=C/3\C(=O)NC(=O)S3
Procedure, shortened: as §1

[6] = compound: C1=CC=C(C=C1)C2=NC(=C(N2)C3=CC=NC=C3)C4=CC(=C(C=C4)Cl)O
Procedure, shortened: as §1

[7] = compound: C1=CC=C2C(=C1)C3=NNC4=CC=CC(=C43)C2=O
Procedure, shortened: as §1

[8] = compound: C1CCN(C1)C(=O)NC2=CC=CC(=C2)NC3=NC=C(C(=N3)NCCC4=CN=CN4)Br
Procedure, shortened: as §1

[9] = compound: C1CN(CCC1(CC2=CC=C(C=C2)Cl)N)C3=NC=NC4=C3C=CN4
Procedure, shortened: as §1

[10] = compound: C1COCCN1CCN2C3=CC=CC=C3N=C2NC(=O)C4=CC(=CC=C4)[N+](=O)[O-] [IRAK-1-4 Inhibitor I]
Procedure, shortened: as §1

[11] = compound: C=CC(=O)N1CCC[C@@H](n2nc(-c3ccc(Oc4ccccc4)cc3)c3c(N)ncnc32)C1 [ibrutinib]
Procedure, shortened: as §1

[12] = compound: CC(=O)c1cnc2ccc(-c3cc(Cl)c(O)c(Cl)c3)nc2c1N[C@H]1CC[C@H](CN(C)C)CC1
Procedure, shortened: as §1

[13] = compound: CC(C)(C)Cn1c(N)nc2ccc(-c3[nH]c(C(C)(C)C)nc3-c3ccc(F)cc3)nc21 [ralimetinib]
Procedure, shortened: as §1

[14] = compound: CC(C)(O)CC(=O)NCCn1ccc2ncnc(Nc3ccc(Oc4cccc(C(F)(F)F)c4)c(Cl)c3)c21
Procedure, shortened: as §1

[15] = compound: CC(C)C1=C2N=C(C=C(N2N=C1)NCC3=CC=CC=C3)NCCCCCCN
Procedure, shortened: as §1

[16] = compound: CC1=C(C(CC(=O)N1)C2=CC=C(C=C2)C(F)(F)F)C(=O)NC3=C(C=C4C(=C3)C=NN4)F
Procedure, shortened: as §1

[17] = compound: CC1=C(C2=C(C=C1)C(=O)C3=CC=CC=C3N2CCCN)C
Procedure, shortened: as §1

[18] = compound: CC1=C(C=C(C=C1)NC(=O)C2=CC(=CC=C2)C(C)(C)C#N)NC3=CC4=C(C=C3)N=CN(C4=O)C
Procedure, shortened: as §1

[19] = compound: CC1=C(C=C(C=C1)NC(=O)C2=CC(=CC=C2)N(C)C)NC(=O)C3=CC=C(C=C3)O
Procedure, shortened: as §1

[20] = compound: CC1=CC=C(C=C1)SC2=C3C=C(SC3=CN=C2)C(=O)N
Procedure, shortened: as §1

Measured: log2 fold change

NDUFA4 (UniProt O00483)
inactive: [1] 0.038 | [2] 0.092 | [3] -0.012 | [4] 0.055 | [5] 0.009 | [6] 0.055 | [7] 0.046 | [8] 0.012 | [9] 0.001 | [10] -0.01 | [11] 0.007 | [12] 0.199 | [13] 0.022 | [14] 0.03 | [15] -0.068 | [16] -0.045 | [17] -0.036 | [18] -0.058 | [19] 0.009 | [20] -0.199

NBEAL2 (UniProt Q6ZNJ1)
inactive: [1] 0.032 | [2] 0.011 | [3] -0.031 | [4] 0.038 | [5] 0.017 | [6] -0.004 | [7] -0.032 | [8] -0.012 | [9] 0.024 | [10] -0.01 | [11] -0.048 | [12] 0.011 | [13] 0.023 | [14] -0.047 | [15] 0.003 | [16] 0.036 | [17] -0.011 | [18] 0.047 | [19] 0.06 | [20] -0.013

PAK4 (UniProt O96013)
UniProt O96013, sequence (O96013 whole entry, looked up): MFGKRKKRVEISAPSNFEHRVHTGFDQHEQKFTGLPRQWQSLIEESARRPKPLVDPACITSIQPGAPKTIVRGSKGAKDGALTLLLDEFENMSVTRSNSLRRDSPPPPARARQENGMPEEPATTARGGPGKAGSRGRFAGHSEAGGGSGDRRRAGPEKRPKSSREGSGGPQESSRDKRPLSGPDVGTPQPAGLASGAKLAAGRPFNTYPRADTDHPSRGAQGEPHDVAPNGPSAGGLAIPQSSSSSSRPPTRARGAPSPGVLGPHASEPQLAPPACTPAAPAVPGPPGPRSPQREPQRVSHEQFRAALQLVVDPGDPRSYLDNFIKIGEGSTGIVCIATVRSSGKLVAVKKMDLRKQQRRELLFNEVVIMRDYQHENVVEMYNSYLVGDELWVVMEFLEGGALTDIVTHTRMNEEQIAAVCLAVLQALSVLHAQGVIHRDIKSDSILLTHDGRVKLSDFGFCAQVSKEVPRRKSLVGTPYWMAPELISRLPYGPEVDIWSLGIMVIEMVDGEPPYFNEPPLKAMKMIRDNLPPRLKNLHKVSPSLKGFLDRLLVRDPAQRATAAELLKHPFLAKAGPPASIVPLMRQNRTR
inactive: [1] 0 | [2] -0.076 | [3] 0.072 | [4] 0.052 | [5] -0.006 | [6] -0.005 | [7] 0.335 | [8] 0.469 | [9] 0.124 | [10] -0.044 | [11] 0.049 | [12] 0.372 | [13] -0.016 | [14] -0.001 | [15] -0.102 | [16] 0.023 | [17] -0.087 | [18] -0.064 | [19] -0.012 | [20] 0.034

NIPBL (UniProt Q6KC79)
inactive: [1] -0.025 | [2] 0.044 | [3] -0.003 | [4] 0.009 | [5] 0.005 | [6] -0.013 | [7] 0.003 | [8] -0.014 | [9] 0.007 | [10] -0.043 | [11] 0.026 | [12] 0.008 | [13] 0.035 | [14] -0.016 | [15] 0.036 | [16] 0.007 | [17] -0.025 | [18] -0.03 | [19] -0.044 | [20] 0.021

NEBL (UniProt O76041)
inactive: [1] -0.014 | [2] -0.028 | [3] 0.05 | [4] 0.015 | [5] -0.048 | [6] 0.001 | [7] -0.082 | [8] -0.087 | [9] 0.013 | [10] 0.054 | [11] 0.087 | [12] 0.052 | [13] 0.009 | [14] -0.003 | [15] -0.015 | [16] -0.037 | [17] -0.061 | [18] -0.006 | [19] -0.012 | [20] -0.025

NCAPD2 (UniProt Q15021)
UniProt Q15021, sequence (Q15021 whole entry, looked up): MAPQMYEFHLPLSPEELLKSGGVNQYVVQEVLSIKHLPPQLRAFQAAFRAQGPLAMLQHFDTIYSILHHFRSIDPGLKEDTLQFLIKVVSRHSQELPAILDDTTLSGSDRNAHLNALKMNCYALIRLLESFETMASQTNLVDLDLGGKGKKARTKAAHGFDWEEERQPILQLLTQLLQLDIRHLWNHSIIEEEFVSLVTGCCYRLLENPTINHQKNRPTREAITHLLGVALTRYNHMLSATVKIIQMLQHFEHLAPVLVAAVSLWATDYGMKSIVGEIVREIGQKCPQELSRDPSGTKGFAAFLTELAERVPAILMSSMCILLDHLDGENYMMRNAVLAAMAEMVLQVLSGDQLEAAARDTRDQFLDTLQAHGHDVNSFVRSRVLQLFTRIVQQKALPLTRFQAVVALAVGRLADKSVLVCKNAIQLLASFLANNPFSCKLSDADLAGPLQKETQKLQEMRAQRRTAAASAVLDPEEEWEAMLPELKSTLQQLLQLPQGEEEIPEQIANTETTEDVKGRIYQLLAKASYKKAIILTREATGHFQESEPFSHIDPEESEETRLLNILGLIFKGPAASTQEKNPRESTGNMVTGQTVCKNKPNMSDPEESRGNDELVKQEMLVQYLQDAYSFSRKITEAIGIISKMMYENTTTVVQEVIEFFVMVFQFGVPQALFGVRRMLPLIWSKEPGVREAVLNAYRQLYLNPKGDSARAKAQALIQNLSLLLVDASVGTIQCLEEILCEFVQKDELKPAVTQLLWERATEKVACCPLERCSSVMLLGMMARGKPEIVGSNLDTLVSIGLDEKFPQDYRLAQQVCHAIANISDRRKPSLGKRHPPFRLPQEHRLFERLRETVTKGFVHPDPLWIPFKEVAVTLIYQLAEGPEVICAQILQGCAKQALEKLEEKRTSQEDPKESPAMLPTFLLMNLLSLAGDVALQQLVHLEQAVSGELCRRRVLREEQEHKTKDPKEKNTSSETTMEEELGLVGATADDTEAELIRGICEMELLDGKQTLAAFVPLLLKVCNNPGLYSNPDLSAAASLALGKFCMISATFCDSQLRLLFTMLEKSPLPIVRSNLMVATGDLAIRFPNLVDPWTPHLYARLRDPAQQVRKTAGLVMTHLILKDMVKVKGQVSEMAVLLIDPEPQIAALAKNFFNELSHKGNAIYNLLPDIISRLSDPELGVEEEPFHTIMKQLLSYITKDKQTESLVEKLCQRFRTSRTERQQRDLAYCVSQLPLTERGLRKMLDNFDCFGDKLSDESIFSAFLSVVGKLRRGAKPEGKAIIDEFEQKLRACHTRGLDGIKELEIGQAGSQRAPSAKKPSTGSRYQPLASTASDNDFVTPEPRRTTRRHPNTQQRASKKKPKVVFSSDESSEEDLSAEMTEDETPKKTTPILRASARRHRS
inactive: [1] 0.011 | [2] 0.011 | [3] -0.005 | [4] 0.032 | [5] -0.009 | [6] -0.016 | [7] -0.025 | [8] -0.007 | [9] -0.005 | [10] -0.001 | [11] -0.019 | [12] -0.019 | [13] 0.03 | [14] -0.012 | [15] -0.031 | [16] 0.022 | [17] -0.003 | [18] 0.016 | [19] 0.036 | [20] -0.005

NTMT1 (UniProt Q9BV86)
inactive: [1] 0.002 | [2] 0.031 | [3] 0.02 | [4] 0.055 | [5] -0.001 | [6] -0.002 | [7] 0.014 | [8] 0.021 | [9] 0.042 | [10] -0.033 | [11] -0.025 | [12] 0.022 | [13] -0.025 | [14] -0.018 | [15] 0 | [16] -0.005 | [17] -0.01 | [18] -0.008 | [19] 0.047 | [20] 0.01

MSH2 (UniProt P43246)
UniProt P43246, sequence (P43246 whole entry, looked up): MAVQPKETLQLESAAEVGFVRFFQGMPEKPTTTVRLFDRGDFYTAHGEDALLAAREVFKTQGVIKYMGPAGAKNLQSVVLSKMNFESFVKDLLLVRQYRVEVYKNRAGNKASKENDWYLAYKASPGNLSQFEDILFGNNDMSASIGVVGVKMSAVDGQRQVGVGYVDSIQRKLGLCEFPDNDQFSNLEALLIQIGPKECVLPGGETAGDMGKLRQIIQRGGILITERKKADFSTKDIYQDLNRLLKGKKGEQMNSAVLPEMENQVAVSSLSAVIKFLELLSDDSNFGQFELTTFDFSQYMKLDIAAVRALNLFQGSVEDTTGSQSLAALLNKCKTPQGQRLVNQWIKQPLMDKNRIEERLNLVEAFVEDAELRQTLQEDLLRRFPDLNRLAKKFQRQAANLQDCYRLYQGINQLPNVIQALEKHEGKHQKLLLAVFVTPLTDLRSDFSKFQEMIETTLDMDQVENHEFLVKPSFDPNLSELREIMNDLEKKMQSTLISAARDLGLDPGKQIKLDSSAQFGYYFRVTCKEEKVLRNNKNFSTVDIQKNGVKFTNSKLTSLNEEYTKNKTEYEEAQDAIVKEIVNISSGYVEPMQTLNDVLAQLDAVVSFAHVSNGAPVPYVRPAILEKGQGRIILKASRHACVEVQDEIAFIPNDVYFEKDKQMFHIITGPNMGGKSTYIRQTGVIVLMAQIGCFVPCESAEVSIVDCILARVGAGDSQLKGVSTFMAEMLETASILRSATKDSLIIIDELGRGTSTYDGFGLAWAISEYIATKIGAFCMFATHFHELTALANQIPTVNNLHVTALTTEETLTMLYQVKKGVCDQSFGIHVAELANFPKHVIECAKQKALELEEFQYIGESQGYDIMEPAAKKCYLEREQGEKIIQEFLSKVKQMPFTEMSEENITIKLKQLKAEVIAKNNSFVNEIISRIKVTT
inactive: [1] 0.003 | [2] 0.018 | [3] -0.028 | [4] 0.028 | [5] 0.013 | [6] 0.017 | [7] -0.019 | [8] -0.01 | [9] 0.012 | [10] -0.009 | [11] -0.009 | [12] -0.01 | [13] 0.019 | [14] 0.02 | [15] 0.019 | [16] -0.012 | [17] -0.014 | [18] 0 | [19] 0.037 | [20] 0.019

MRPS12 (UniProt O15235)
inactive: [1] -0.015 | [2] -0.058 | [3] 0 | [4] -0.044 | [5] -0.016 | [6] 0.019 | [7] -0.251 | [8] -0.004 | [9] -0.127 | [10] 0.043 | [11] -0.003 | [12] -0.008 | [13] 0.011 | [14] -0.067 | [15] 0.007 | [16] -0.004 | [17] -0.138 | [18] 0.003 | [19] -0.028 | [20] -0.02

PAIP2 (UniProt Q9BPZ3)
inactive: [1] 0.044 | [2] 0.041 | [3] -0.016 | [4] -0.01 | [5] 0.004 | [6] -0.054 | [7] -0.053 | [8] -0.044 | [9] 0.022 | [10] 0.017 | [11] 0.145 | [12] 0.012 | [13] -0.05 | [14] -0.006 | [15] 0.006 | [16] 0.015 | [17] 0.028 | [18] 0.01 | [19] -0.003 | [20] -0.008

PAFAH1B3 (UniProt Q15102)
UniProt Q15102, sequence (Q15102 whole entry, looked up): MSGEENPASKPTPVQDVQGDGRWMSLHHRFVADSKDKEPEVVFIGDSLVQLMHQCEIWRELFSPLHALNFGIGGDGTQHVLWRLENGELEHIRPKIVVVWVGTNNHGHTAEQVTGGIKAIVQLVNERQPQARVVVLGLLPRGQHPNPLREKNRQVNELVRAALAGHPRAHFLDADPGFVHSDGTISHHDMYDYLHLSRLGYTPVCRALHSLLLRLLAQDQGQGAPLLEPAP
inactive: [1] 0.037 | [2] 0.032 | [3] -0.017 | [4] -0.017 | [5] 0.022 | [6] -0.009 | [7] 0.005 | [8] 0.025 | [9] 0.027 | [10] 0.005 | [11] 0.073 | [12] -0.004 | [13] 0.003 | [14] -0.01 | [15] 0.015 | [16] -0.026 | [17] 0.014 | [18] -0.002 | [19] 0.02 | [20] 0.006

NAT1 (UniProt P18440)
inactive: [1] 0.001 | [2] -0.011 | [3] -0.007 | [4] -0.136 | [5] -0.015 | [6] -0.011 | [8] -0.021 | [9] 0.035 | [10] -0.013 | [11] -0.089 | [12] -0.039 | [13] 0.062 | [14] 0.019 | [15] -0.035 | [16] -0.001 | [17] -0.048 | [18] 0.034 | [19] 0.009 | [20] 0.052
active: [7] 0.528

NUP210 (UniProt Q8TEM1)
UniProt Q8TEM1, sequence (Q8TEM1 whole entry, looked up): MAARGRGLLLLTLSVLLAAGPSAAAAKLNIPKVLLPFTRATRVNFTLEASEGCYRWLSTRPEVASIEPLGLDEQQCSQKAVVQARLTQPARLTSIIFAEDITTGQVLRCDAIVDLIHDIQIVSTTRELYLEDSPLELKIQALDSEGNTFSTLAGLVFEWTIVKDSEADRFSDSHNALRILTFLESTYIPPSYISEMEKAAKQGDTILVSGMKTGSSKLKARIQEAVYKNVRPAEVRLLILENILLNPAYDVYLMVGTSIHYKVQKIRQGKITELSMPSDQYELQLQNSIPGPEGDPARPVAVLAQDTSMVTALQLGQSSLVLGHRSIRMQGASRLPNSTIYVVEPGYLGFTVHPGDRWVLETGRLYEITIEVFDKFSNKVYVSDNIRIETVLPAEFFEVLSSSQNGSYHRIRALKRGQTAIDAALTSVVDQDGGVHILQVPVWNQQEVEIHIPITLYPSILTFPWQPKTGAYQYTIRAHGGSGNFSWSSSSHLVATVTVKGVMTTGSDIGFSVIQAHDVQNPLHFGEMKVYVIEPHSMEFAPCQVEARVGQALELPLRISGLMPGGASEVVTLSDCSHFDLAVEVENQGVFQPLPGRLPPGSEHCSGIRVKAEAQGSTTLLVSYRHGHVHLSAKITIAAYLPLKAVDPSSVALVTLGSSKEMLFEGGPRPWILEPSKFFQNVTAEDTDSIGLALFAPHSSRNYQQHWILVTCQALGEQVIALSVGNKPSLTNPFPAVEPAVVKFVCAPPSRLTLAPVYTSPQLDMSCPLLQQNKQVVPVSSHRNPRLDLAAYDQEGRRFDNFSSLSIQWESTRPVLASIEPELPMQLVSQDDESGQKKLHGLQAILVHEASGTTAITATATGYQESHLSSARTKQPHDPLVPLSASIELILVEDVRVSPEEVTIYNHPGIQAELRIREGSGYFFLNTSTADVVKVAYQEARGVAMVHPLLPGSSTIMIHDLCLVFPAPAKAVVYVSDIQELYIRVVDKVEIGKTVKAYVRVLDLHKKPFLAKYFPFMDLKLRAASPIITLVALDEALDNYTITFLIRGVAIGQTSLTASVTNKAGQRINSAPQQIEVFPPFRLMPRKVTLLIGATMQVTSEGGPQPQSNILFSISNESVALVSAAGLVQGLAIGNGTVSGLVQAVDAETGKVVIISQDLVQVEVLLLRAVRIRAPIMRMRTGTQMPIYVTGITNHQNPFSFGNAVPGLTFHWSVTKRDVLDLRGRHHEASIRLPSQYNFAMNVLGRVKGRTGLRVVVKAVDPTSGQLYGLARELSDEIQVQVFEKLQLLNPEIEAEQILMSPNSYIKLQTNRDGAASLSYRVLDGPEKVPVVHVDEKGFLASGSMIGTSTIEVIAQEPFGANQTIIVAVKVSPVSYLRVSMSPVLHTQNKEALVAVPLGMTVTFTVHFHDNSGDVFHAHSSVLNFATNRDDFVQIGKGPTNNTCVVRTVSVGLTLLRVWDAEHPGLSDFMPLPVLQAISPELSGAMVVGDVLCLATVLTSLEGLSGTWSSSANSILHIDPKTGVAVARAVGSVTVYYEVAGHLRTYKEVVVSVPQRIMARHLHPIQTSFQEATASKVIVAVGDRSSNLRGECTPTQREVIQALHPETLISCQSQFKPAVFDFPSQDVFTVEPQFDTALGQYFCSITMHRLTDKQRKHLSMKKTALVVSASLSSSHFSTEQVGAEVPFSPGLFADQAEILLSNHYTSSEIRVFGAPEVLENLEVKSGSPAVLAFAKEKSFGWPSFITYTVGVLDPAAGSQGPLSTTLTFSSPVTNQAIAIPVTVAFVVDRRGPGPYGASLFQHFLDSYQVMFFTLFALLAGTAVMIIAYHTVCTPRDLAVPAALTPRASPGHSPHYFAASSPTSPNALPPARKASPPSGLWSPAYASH
inactive: [1] -0.018 | [2] -0.019 | [3] -0.049 | [4] 0.036 | [5] -0.004 | [6] -0.046 | [7] -0.157 | [8] -0.008 | [9] -0.001 | [10] -0.009 | [11] -0.029 | [12] -0.01 | [13] -0.011 | [14] -0.075 | [15] -0.005 | [16] 0.024 | [17] -0.017 | [18] -0.005 | [19] -0.027 | [20] -0.012

NAA38 isoform 2 (UniProt Q9BRA0)
inactive: [1] 0.049 | [2] -0.065 | [3] 0.013 | [4] 0.019 | [5] -0.045 | [6] -0.055 | [7] 0.008 | [8] -0.052 | [9] 0.008 | [10] 0.031 | [11] 0.015 | [12] -0.012 | [13] -0.02 | [14] -0.015 | [15] -0.014 | [16] 0.052 | [17] -0.017 | [18] -0.028 | [19] 0.022 | [20] -0.029

NELFA (UniProt Q9H3P2)
inactive: [1] -0.04 | [2] -0.018 | [3] 0.002 | [4] 0.047 | [5] 0.007 | [6] 0.007 | [7] -0.009 | [8] 0.011 | [9] -0.001 | [10] -0.017 | [11] 0 | [12] 0.001 | [13] -0.038 | [14] 0.003 | [15] -0.012 | [16] 0.008 | [17] 0.008 | [18] -0.022 | [19] -0.04 | [20] -0.024

MTOR (UniProt P42345)
inactive: [1] 0.02 | [2] 0.031 | [3] -0.058 | [4] -0.022 | [5] 0.038 | [6] 0.025 | [7] -0.018 | [8] -0.012 | [9] 0.003 | [10] 0.006 | [11] -0.016 | [12] 0.001 | [13] 0.018 | [14] -0.005 | [15] -0.043 | [16] 0.02 | [17] 0.019 | [18] 0.031 | [19] 0.058 | [20] -0.013
